# RE007 growth inh: qHTS Assay for Inhibitors of the HIV-1 protein Vpr | S. pombe RE007 Vpr strain, BacTiter-Glo ATP luminescence, 24 h | Potency, µM (titrated, usually from 92.2 µM), without a hit: top-dose activity change, negative = less growth, most hits filed as inhibitors | actives 0.21% (n = 360,000) | AID 651644, 2012; active = well fitted falling curve with a large enough effect; inconclusive = small, poorly fitted or top-dose-only effect; inactive = no such curve, though single readings can be large or run the other way; also: nearly all actives have a fitted effect of over 50% in size
#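 Fission yeast strain RE007, carrying one chromosomally integrated HIV-1 vpr copy, was seeded at OD 0.01 in PMG+AL medium with 23 nL pinned compound. After 24 h at 30 °C and 99% humidity, viability was read by BacTiter-Glo luminescence.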
# LASV entry inh: qHTS for Inhibitors of binding or entry into cells for Lassa Virus; Lassa virus pseudotype entry inhibition, cell reporter; Potency, µM (top dose mostly 37.9 µM), inactives show at the top dose activity change, negative = inhibition, usual class: inhibitors; AID 540256, 2011; actives 1.2% (n = 300,000); calls by dose curve; tested in HEK293 cells; also: nearly all actives have a fitted effect of over 50% in size
# Sm TGR block: qHTS Assay for the Inhibitors of Schistosoma Mansoni Peroxiredoxins; actives 3% (n = 360,000); purified TGR, DTNB reduction, TNB absorbance 405 nm; Potency, µM (highest dose often 114 µM), for inactives: at the highest dose activity change, negative = inhibition, usual class: inhibitors; AID 485364, 2010; also: nearly all actives have a fitted effect of over 60% in size
#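 Kinetic colorimetric format: TGR-catalysed, NADPH-driven DTNB reduction monitored via TNB absorbance. Enzyme dispensed at 20 nM; compound exposure 15 min at room temperature before reaction start.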
# HCV inh: qHTS Assay for Inhibitors of Hepatitis C Virus (HCV); Huh7.5.1 HCVcc-Cre infection, luciferase reporter, 44 h; Potency, µM (top dose mostly 41.8 µM), for the others: top-dose activity change, negative = inhibition, hits mostly inhibitors; actives 3.4% (n = 340,000); AID 651820, 2012
#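 Whole-lifecycle infectious HCVcc-Cre system; cells 1,000/well, compound then virus (~0.5 moi) added 4 h after plating, 44 h culture. Luciferase read 15 sec following 15 min substrate incubation, room temp.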
# Marburg entry inh: qHTS for inhibitors of binding or entry into cells for Marburg Virus | Marburg virus pseudotyped entry inhibition, cell reporter | Potency, µM (series often up to 37.8 µM), inactives show top-dose activity change, negative = inhibition, actives largely listed as inhibitors | actives 1.8% (n = 300,000) | AID 540276, 2011; calls by dose curve; tested in HEK293 cells
# FMDV antiviral: High Throughput Screening for Foot and Mouth Disease Virus Antivirals; FMDV antiviral cell-based qHTS; actives 1.2% (n = 410,000); AID 1159524, 2015; Potency, µM (titrated, usually from 57.9 µM), for the others: at the highest dose activity change, negative = inhibition, actives largely listed as inhibitors; calls by dose curve; tested in HEK293T cells; also: read-out not given here; nearly all actives have a fitted effect of over 45% in size
# Starred values were filed as active, the others as inactive; ? = inconclusive; · = no result shown; ! = repeats disagree; [ ] = remark or other dose. An excerpt weighted towards active compounds, which were near 7.2% of everything screened. Unless noted, calls follow the shape of the dose curve; as a rule, active = well fitted curve in the direction sought with a large enough effect; inconclusive = small, poorly fitted or top-dose-only effect, or another doubt; inactive = no such curve, though single readings can be large; an effect the other way counts as inactive or inconclusive. % is scaled to controls: 0 for no effect and ±100 for the full control effect; potency is read from the fitted curve at half-maximal effect.
SMILES,RE007 growth inh,LASV entry inh,Sm TGR block,HCV inh,Marburg entry inh,FMDV antiviral
O=C1C(Cl)=C(NCCN2CCOCC2)C(=O)c2ccccc21,-13.7%,?,?,?,?,-19.6%
CCc1ccc(-c2cc3c(=O)n(CC(=O)N4CCCC4)nc(C)n3n2)cc1,-5.9%,6.4%[46.1 µM],1.3%,8.8%,19.9%[46.1 µM],6.3%
CN1C[C@@H]2C[C@@H](c3cccn3-c3nccs3)N3CCC[C@@]23C1=O,-18.8%,?,5.3%,16.3%,-19.2%[46.1 µM],1.5%
Cc1c(Cl)cccc1-n1ncc(C(=O)NCCN2CCN(C)CC2)c1C1CCN(C(=O)OC(C)(C)C)CC1,·,16.9%[46.1 µM],3.4%,·,·,-23.5%
Nc1nc(NCCc2ccccc2)nc(NCc2ccccc2)c1[N+](=O)[O-],1.4%,·,-9.4%,?,5.2%,0.0%
CC(C)CCSc1cc(NCCO)c([N+](=O)[O-])c2nonc12,11.8%,-28.1%,2.51µM*,?,?,0.0%
CCNc1nc(NC(C)C)nc(N(C#N)CCOc2ccc(Cl)cc2Cl)n1,11.0%,0.9%,4.1%,5.01µM*,-21.3%,-25.3%
CN1CCN(C(=O)CN(c2ccccc2)S(=O)(=O)N(C)C)CC1,13.8%,?,4.1%,27.3%,?,1.1%
CNC(=O)c1c(NC(=O)/C=C/c2ccccc2)sc2c1CCC2,·,-5.6%[46.1 µM],35.5µM*,·,·,37.2%
Cc1ccc(C(=O)CN2C(=O)c3ccccc3S2(=O)=O)cc1,-6.4%,?,5.0%,25.3%,?,14.1µM*
CSc1ccc(CN(C)C(=O)C2CCN(C(=O)Nc3ccccc3)CC2)cc1,6.4%,·,-7.2%,10µM*,·,?
CC(NCC(=O)Nc1ccccc1C(=O)NC1CC1)c1cccc(Cl)c1 (configuration not stated),0.3%,-5.4%[46.1 µM],2.1%,-13.7%,?,-9.9%
Cc1ccc2c(CN3CCN(S(=O)(=O)c4ccc5c(c4)OCCO5)CC3)cc(=O)oc2c1C,-11.1%,?,0.0%,12.6µM*,?,?
Cc1ccc(-c2cc(-c3coc4ccccc4c3=O)c3c(n2)-c2ccccc2OC3)cc1,·,1.3%[46.1 µM],6.7%,·,?,-14.2%
CNc1ccc(Br)cc(C(=O)/C=C/c2ccc(OC)cc2)c1=O,-7.0%,-14.9%,11.2µM*,34.1%,-16.8%,15.8µM*
Cc1ccc(CN(C(=O)COc2ccccc2Cl)c2ccccn2)o1,·,?,39.8µM*,·,3.4%[46.1 µM],65.5%
CCCCCc1c(-c2ccccc2OC)ncn1CCc1ccccc1OC,-28.8%,·,·,·,·,25.1µM*
Cc1cc(N[C@@H](CC(C)C)C(=O)O)nc(Cc2ccccc2)n1,·,·,·,·,22.2%,·
COc1cccc(C2C(C#N)=C(N)OC3=C2C(=O)CC(c2ccco2)C3)c1OCc1ccc(F)cc1 (configuration not stated),18.2%,?,?,?,15.8µM*!,-4.2%
CC(CNC(=O)Cn1ccc2cc(S(=O)(=O)N3CCCCC3)ccc21)c1ccccc1 (configuration not stated),·,-7.5%[46.1 µM],8.4%,·,·,-9.9%
CCCCc1c(-c2ccccc2OC)ncn1CCc1cccc(OC)c1,-25.8%,·,·,·,·,22.4µM*
O=C(C1CCCN(S(=O)(=O)c2ccc(Br)s2)C1)N1CCN(c2ccccc2F)CC1 (configuration not stated),·,1.7%[46.1 µM],-1.5%,·,9.2%[46.1 µM],-13.6%
COC(=O)c1c(C(=O)OC)c2c3ccccc3cc(-c3ccccc3)n2c1C(=O)OC,·,·,·,·,-23.4%[14.2 µM],·
COc1ccc(C(=O)Nc2ccc3nc4c(c(Nc5ccccc5OC)c3c2)CCCC4)c(OC)c1,·,-3.7%[46.1 µM],4.6%,·,2.51µM*,-5.5%
O=[N+]([O-])c1cc(Cl)cc2c1nc(NCCO)c1ccccc12,-9.5%,-9.1%[46.1 µM],3.1%,2µM*,?,-7.2%
SMILES,RE007 growth inh,LASV entry inh,Sm TGR block,HCV inh,Marburg entry inh,FMDV antiviral
CC(C)(C)NC(=S)N/N=C\c1ccc(-c2ccc([N+](=O)[O-])cc2)o1,-11.0%,-22.1%,2.24µM*,-19.4%,-4.6%[46.1 µM],?
CCCn1ccc2c(OCC(=O)Nc3ccc(C(F)(F)F)cc3)cccc2c1=O,·,5.5%[46.1 µM],12.1%,·,·,-19.3%
O=C1N(Cc2cccc(Cl)c2)C[C@@H]2C[C@@H](c3cccc4ncccc34)N3CCC[C@@]123,-15.9%,?,-0.1%,11.2µM*,?,-10.8%
O=C1N(Cc2cccc(Cl)c2)C[C@@H]2C[C@@H](c3cccn3-c3ccccn3)N3CCC[C@@]123,-12.2%,?,-31.7%,6.31µM*,?,-29.3%
COc1ccc(NS(=O)(=O)c2ccc3c(c2)OCCO3)cc1OC,-13.5%,-14.2%[46.1 µM],1.0%,6.31µM*,?,2.8%
O=C(Cn1ncc2c3ccccc3n(Cc3ccccc3)c2c1=O)N1CCN(c2ccccn2)CC1,-6.4%,·,0.4%,-11.2%,·,-24.3%
CNc1ccc(Br)cc(C(=O)/C=C/c2ccc3c(c2)OCO3)c1=O,-21.9%,?,2.82µM*,9.7%,-31.9%,?
O=C(C1=C[C@H](c2ccccc2)C[C@H](OCCCCO)O1)N1CCOCC1,5.2%,·,44.7µM*,52.7%,·,-7.7%
Cc1c(C(=O)N2CCCC2)oc2c1-c1nn(CC(=O)NCc3ccccc3F)cc1CC2,·,-12.4%[46.1 µM],-6.5%,·,·,3.6%
COCCN(C(=O)CCc1nnc(Cc2c[nH]c3ccccc23)o1)C(C)C,3.6%,·,20µM*,8.2%,·,-9.9%
CCCCc1c(-c2ccccc2OC)ncn1CCc1ccccc1OC,-8.1%,·,·,·,·,22.4µM*
NC(=O)c1c(NC(NC(=O)c2ccco2)C(=O)c2ccc(Cl)cc2)sc2c1CCCC2 (configuration not stated),4.0%,3.8%,31.6µM*,-5.8%,?,·
CC1OC(OC2C=C3CCC4C(CCC5(C)C(c6ccc(=O)oc6)CCC45O)C3(C)CC2)C(O)C(OC2OC(CO)C(O)C(O)C2O)C1O (configuration not stated),13.9%,?,·,15.8µM*,?,?
CC1O[C@@H](OC2CC(O)[C@@]3(CO)C4C(O)C[C@@]5(C)C(C6=CC(=O)OC6)CC[C@]5(O)C4CC[C@]3(O)C2)C(O)C(O)C1O (some centres not stated),·,·,·,·,·,0.0%
COc1ccccc1CCn1cnc(Cc2ccccc2)c1C(C)C,-17.7%,·,·,·,·,?
COc1ccc(CC(=O)Nc2ccc3nc(Nc4cccc(Cl)c4)cc(C)c3c2)cc1,·,?,5.1%,·,·,-19.1%
CC(=O)NC(c1ccccc1)c1nc(/C=C/c2ccccc2)cs1 (configuration not stated),-1.7%[18.4 µM],·,·,·,·,7.9%
C=CCNC(=S)N/N=C/c1ccc(-c2ccc(OC)cc2)o1,-11.0%,1.78µM*,·,?,?,14.1µM*
Cc1cc2c(cc1C)CSC(c1ccc3ccccc3c1O)SC2,1.8%,?,-21.4%,-14.3%,3.66µM*,-14.6%
